High-throughput results from PubChem BioAssay.
Shown are actives, neighbours in structure and some others; about 11% of the full set was active somewhere.
NPR1 antag: human Npr1 receptor antagonism | P16066 | AID 1347048 | Potency, µM (doses to about 46.3 µM), inactives show at the top dose activity change, negative = inhibition, usual class: inhibitors | HEK293 hNpr1 GloSensor cGMP, ANP-stimulated luminescence | 76,000 compounds, 1.6% hits; calls by dose curve; note: nearly all actives have a fitted effect of over 60% in size
Target sequence (P16066 whole entry, looked up): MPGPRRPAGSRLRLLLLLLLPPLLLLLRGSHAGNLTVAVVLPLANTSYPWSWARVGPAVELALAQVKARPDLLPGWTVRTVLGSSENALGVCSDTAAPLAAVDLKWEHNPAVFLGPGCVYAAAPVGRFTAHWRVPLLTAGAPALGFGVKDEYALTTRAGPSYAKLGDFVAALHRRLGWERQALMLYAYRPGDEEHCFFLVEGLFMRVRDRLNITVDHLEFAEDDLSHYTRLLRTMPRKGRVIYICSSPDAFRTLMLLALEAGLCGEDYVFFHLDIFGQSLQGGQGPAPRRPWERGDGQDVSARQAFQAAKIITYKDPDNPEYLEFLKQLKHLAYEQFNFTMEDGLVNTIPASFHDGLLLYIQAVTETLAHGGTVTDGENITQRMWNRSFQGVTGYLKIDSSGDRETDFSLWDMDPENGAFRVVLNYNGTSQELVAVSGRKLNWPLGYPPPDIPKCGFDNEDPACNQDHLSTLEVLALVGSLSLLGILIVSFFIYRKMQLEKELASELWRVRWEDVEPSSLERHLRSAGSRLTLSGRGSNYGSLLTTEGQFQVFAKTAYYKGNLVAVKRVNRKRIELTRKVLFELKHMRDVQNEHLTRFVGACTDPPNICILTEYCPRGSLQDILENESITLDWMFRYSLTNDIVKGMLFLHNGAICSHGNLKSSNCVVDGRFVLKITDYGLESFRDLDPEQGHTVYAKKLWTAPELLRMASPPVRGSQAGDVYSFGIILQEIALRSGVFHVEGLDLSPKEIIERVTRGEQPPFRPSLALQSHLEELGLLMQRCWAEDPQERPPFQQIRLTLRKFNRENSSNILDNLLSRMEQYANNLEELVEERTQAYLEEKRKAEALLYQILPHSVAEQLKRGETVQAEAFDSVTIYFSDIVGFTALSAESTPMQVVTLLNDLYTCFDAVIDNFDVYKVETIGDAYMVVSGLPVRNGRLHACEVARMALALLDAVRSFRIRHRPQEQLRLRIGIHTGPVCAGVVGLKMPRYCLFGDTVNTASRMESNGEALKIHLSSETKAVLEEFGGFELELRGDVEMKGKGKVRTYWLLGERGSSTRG
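HEK293 cells stably expressing human Npr1 and cGMP GloSensor pGS-40F, loaded 2 h with 2% GloSensor reagent, given compound 30 min at room temperature. Luminescence read before and 20 min after 0.1 nM hNppA.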
HEK cytotox: cytotoxic compounds in HEK 293 cells | HEK 293 viability, ATP luminescence (CellTiter-Glo), 48-72 h | Potency, µM (highest dose often 115 µM), for the others: top-dose activity change, negative = cytotoxicity, most hits filed as inhibitors | 94,000 compounds, 6.6% hits; note: nearly all actives have a fitted effect of over 60% in size
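Cells seeded first (HEK 293, 250 cells/well), then compound added by pintool. Incubation ran 48 or 72 hr at 37 degree Celsius. CellTiter-Glo was added and luminescence imaged after 10 min at room temperature.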
3T3 cytotox: NIH 3T3 cell cytotoxicity | NIH 3T3 viability, CellTiter-Glo ATP luminescence, 48-72 h | Potency, µM (doses to about 96.7 µM), for inactives: at the highest dose activity change, negative = cytotoxicity, hits mostly inhibitors | 94,000 compounds, 4.3% hits | AID 1345082; note: nearly all actives have a fitted effect of over 55% in size
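Cytotoxicity is measured as loss of cellular ATP: NIH 3T3 cells (400/well) are exposed to compound for 48 or 72 hr at 37 °C, then CellTiter-Glo luminescence is imaged after 10 min at room temperature.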
Luciferase inh: inhibitors of firefly (Photinus pyralis) luciferase; P08659; 76,000 compounds, 2.5% hits; Potency, µM (series often up to 115 µM), hits mostly inhibitors; purified P. pyralis luciferase, luminescence, biochemical; note: nearly all actives have a fitted effect of over 65% in size
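Biochemical qHTS: compound (6-point titration) added to 10uM D-luciferin plus 10uM ATP in Tris acetate pH 7.5 buffer with Mg, Tween-20 and BSA, then purified enzyme at 10nM; light output imaged.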
* = called active by the depositor; i = inactive; ? = inconclusive; · = not tested or not shown; ! = repeats disagree; [ ] = remark or other dose. Unless noted, calls come from the whole dose curve; as a rule, active = well fitted curve in the direction sought with a large enough effect; inconclusive = small, poorly fitted or top-dose-only effect, or another doubt; inactive = no such curve, though single readings can be large; an effect the other way counts as inactive or inconclusive. % is set by controls: 0 for no effect and ±100 for the full control effect; potency is the fitted concentration of half-maximal effect.

SMILES | NPR1 antag | HEK cytotox | 3T3 cytotox | Luciferase inh
CCOC(=O)C1CCN(C(=O)c2ccc3nnc(-c4c(C)cccc4C)n3c2)CC1 | · | 5% | ? | ·
C#CCNC(=O)C1=NOC2CN(C(=O)NC(C)C)CC12 (centres undefined) | · | 5%[172 µM] | i | ·
COc1ccccc1C(=O)Nc1cc(C2CC2)nn1-c1ccccc1 | · | ? | 22µM* | ·
CCn1ccc(C(=O)N2CC(Oc3ccc(-c4nc(C)no4)cc3)C2)n1 | 0% | ? | -25% | i
Clc1ccc(NCCN2CCCC2)cc1 | · | -24%[230 µM] | -4%[174 µM] | ·
CCN1c2cc(C(=O)Nc3ccc(SC)cc3)ccc2C(=O)N2CCCCC21 (centres undefined) | -25% | ? | 40µM* | ?
CCOc1ccc(NC(=O)Cn2c(-c3cccc(Cl)c3)nc(C)c(CCO)c2=O)cc1 | -11% | ? | 32µM* | i
O=C(CNC(=O)c1ccc(-c2cnc3ccccc3c2)cc1)NCCc1cccc(F)c1 | · | i | -18% | ·
Cc1nnc2ccc(N3CCC(NC(=O)Cc4cccc(Cl)c4)C3)nn12 (centres undefined) | · | -20% | ? | ·
COc1ccc(-c2cc(C(=O)N3C[C@@H](Oc4ccccc4)C[C@H]3C(=O)NC3CC3)[nH]n2)cc1 | 4% | i | -5% | i
CN1CCC2(C1)CN(CC1CCOCC1)c1ccc(C(=O)NCCCO)cc12 (centres undefined) | -1%[70.6 µM] | ? | 89µM* | i
O=C(COc1ccccc1)NCCn1cccc1-c1nc(-c2ccc3c(c2)OCO3)no1 | -18% | -3% | 2% | ?
O=C(NC1CCCCC1)N1Cc2[nH]cnc2C[C@H]1c1nc(-c2ccccc2)no1 | -16%[70.6 µM] | ? | 28µM* | 45µM*
O=C(N[C@H]1CCN2C(=O)c3cc(-c4ccsc4)ccc3NC(=O)[C@H]12)c1cccc(F)c1 | -10% | -12% | -19% | i
COc1ccc2[nH]c(C[C@@H]3C[C@@H](C(C)C)[C@H](CNC4CCN(C(C)=O)CC4)C=C3C)nc2n1 | -3% | ? | ? | i
COc1ccccc1-n1c(=O)c(C(=O)NC2CC2)nc2cccnc21 | · | -9%[172 µM] | -20%[138 µM] | ·
CCN1CCCN(C(=O)CC2CCCCC2)CC12CCOCC2 | · | 2% | -13% | ·
O=C(NCCNC(=O)c1cccc(Cl)c1)c1ccc(-c2cncnc2)cc1 | · | ? | -20% | ·
O=C(NCCc1ccc(Cl)cc1)c1ccc2nnc(-c3ccc(OC(F)(F)F)cc3)n2c1 | · | 79µM* | -22% | ·
O=C1Nc2ccccc2OCC12CCN(Cc1cccs1)CC2 | 0%[70.6 µM] | ? | -25%[138 µM] | i
O=C(C1CCCN1C(=O)C1CC1)N1CCC(c2nc3ccncc3[nH]2)CC1 (centres undefined) | · | 4% | -11% | ·
Cc1ccc(C(=O)N2CCC(C(=O)N3CCC4(CC3)CC(=O)Nc3ccccc3O4)CC2)cc1 | · | ? | -8% | ·
Cc1nc(N2CCC(NC(=O)c3cc4ccccc4[nH]3)CC2)cc(C(F)(F)F)n1 | 7.9µM* | ? | ? | ?
COC1CN(c2cccc(F)c2)C12CCN(S(=O)(=O)c1cccc(F)c1)CC2 (centres undefined) | · | 28µM* | ? | ·
CC(=O)N1CC2(CCN(Cc3ccc(Cl)cc3)C2)Cc2ccccc21 (centres undefined) | · | ? | -18% | ·
SMILES | NPR1 antag | HEK cytotox | 3T3 cytotox | Luciferase inh
CCn1cc(S(=O)(=O)N2CCC[C@H](n3c(=O)n(CC4CC4)c4cccnc43)C2)cn1 | 5% | 40µM* | -24% | i
O=C(NCCn1ccn2nc(-c3ccc(F)cc3)cc2c1=O)c1ccc2[nH]ccc2c1 | 0% | -22% | -19% | 11µM*
O=C(NCc1ccc(F)cc1)c1ccc2nnc(Cc3ccc(Cl)cc3)n2c1 | · | 40µM* | ? | ·
O=C(c1ccc(Cl)cc1)N1CCN(CCCn2nc3n(c2=O)CCCC3)CC1 | · | -19% | -29% | ·
Cc1cccc(-c2cccc(CN3CCC(NC(=O)c4ccccc4C)CC3)c2)c1 | · | 40µM* | 32µM* | ·
Cc1ccc(C(=O)N2CCC(C(=O)N3CCC(N4CCOC4=O)CC3)CC2)cc1 | · | i | 0% | ·
COc1ccc(-c2cc(C(=O)N3CCOC(c4ccc(F)cc4)C3)[nH]n2)cc1 (centres undefined) | -27% | ? | ? | i
O=C(NCc1cccnc1)c1ccc2oc(-c3ccc(C(F)(F)F)cc3)nc2c1 | ? | 11µM* | ? | i
Cc1noc(-c2cccn3c(CNC(=O)c4ccc(F)c(F)c4)nnc23)n1 | 12% | i | -6% | i
Cc1cc(=O)n(CC(=O)Nc2ccc(Br)cc2)c(N2CCc3ccccc3C2)n1 | -14% | 89µM* | ? | i
c1ccc(-c2ccccc2CN[C@@H]2C[C@@H]3CO[C@H](c4ccccc4)C[C@@H]3C2)cc1 | · | ? | 18µM* | ·
CS(=O)(=O)N1CCC(C2CCN(CC3CC3)C2)CC1 (centres undefined) | 2% | -19% | -21% | i
COC(=O)[C@@H]1Cc2ncn(Cc3ccc(OC)cc3)c2CN1S(=O)(=O)c1ccc(F)cc1 | 3% | -5% | 79µM* | i
Oc1ccc(-c2nc(C3CC3)nc3c2CN(Cc2ccsc2)CC3)cc1 | 3% | ? | ? | i
COc1ccc(C(=O)NCCn2ccn3nc(-c4cccc(OC)c4)cc3c2=O)cc1 | -24% | ? | ? | i
O=C([C@H]1CCCN1C(=O)Cc1cccc(Cl)c1)N1CCCC(c2nc3ccncc3[nH]2)C1 (some centres undefined) | · | -3% | -18% | ·
O=c1n(-c2ccc(C(F)(F)F)cc2)nc2n1CCN(Cc1cccc3ccccc13)C2 | -19% | 28µM*! | ? | i
COc1ccc(-c2cc(C(=O)NCc3ccnc(N)c3)c3c(c2)ncn3C)cc1 | -8%[70.6 µM] | ? | ? | i
COc1ccc2[nH]c(C[C@@H]3C[C@@H](C(C)C)[C@H](CNC(=O)Cn4cnnn4)C=C3C)nc2n1 | 1% | ? | ? | i
COc1ccccc1N1CCN(C(=O)Nc2n[nH]c(Cc3ccccc3)n2)CC1 | -17% | 25µM* | ? | i
O=C(NCCN[S+](=O)([O-])c1ccccc1)c1cccc(-c2ccsc2)c1 | · | 50µM* | ? | ·
Cc1ccccc1-c1ncc2c(n1)OCCN(c1ccccc1)C2=O | 3%[70.6 µM] | ? | -34%[138 µM] | 20µM*
Cc1ccc(C)c(Cn2ccn3nc(-c4ccc(F)cc4)c(CO)c3c2=O)c1 | ? | 35µM* | ? | i
COc1cccc(CCC(=O)N2CCN(c3cc(-c4ccccc4)[nH]n3)CC2)c1 | -2% | ? | ? | i
Cc1cc(-n2cccn2)ccc1CN(C)CC(C)N1CCOCC1 (centres undefined) | 6% | -1% | -10% | i
COc1ccc(-c2cc(C[C@@H]3CC[C@@H]4OC(=O)NC[C@H]4O3)no2)cc1 | 3%[70.6 µM] | 100µM* | ? | ?
CCOc1ccc(Cc2nc(C3CC(=O)N(C4CCCCC4)C3)no2)cc1 (centres undefined) | -3% | ? | -25% | i
